In the supplement of paper PMC11732987, “Enantioselective OTUD7B fragment discovery through chemoproteomics screening and high-throughput optimisation” (Communications Chemistry, 2025):

Columns and labels:
Assay in all cases: log2 ratio of Biotin-Ahx-Ub-VS probe labelling (fragment/DMSO); higher = less target engagement (more negative = stronger competition), active = hit call of the paper (q ≤ 0.05, log2 ratio ≤ -1)
Details in all cases: compound concentration: 200 uM; treatment time: 3 h
USP19 = target: T1, USP19 (UniProt O94966)
T1 sequence (whole entry): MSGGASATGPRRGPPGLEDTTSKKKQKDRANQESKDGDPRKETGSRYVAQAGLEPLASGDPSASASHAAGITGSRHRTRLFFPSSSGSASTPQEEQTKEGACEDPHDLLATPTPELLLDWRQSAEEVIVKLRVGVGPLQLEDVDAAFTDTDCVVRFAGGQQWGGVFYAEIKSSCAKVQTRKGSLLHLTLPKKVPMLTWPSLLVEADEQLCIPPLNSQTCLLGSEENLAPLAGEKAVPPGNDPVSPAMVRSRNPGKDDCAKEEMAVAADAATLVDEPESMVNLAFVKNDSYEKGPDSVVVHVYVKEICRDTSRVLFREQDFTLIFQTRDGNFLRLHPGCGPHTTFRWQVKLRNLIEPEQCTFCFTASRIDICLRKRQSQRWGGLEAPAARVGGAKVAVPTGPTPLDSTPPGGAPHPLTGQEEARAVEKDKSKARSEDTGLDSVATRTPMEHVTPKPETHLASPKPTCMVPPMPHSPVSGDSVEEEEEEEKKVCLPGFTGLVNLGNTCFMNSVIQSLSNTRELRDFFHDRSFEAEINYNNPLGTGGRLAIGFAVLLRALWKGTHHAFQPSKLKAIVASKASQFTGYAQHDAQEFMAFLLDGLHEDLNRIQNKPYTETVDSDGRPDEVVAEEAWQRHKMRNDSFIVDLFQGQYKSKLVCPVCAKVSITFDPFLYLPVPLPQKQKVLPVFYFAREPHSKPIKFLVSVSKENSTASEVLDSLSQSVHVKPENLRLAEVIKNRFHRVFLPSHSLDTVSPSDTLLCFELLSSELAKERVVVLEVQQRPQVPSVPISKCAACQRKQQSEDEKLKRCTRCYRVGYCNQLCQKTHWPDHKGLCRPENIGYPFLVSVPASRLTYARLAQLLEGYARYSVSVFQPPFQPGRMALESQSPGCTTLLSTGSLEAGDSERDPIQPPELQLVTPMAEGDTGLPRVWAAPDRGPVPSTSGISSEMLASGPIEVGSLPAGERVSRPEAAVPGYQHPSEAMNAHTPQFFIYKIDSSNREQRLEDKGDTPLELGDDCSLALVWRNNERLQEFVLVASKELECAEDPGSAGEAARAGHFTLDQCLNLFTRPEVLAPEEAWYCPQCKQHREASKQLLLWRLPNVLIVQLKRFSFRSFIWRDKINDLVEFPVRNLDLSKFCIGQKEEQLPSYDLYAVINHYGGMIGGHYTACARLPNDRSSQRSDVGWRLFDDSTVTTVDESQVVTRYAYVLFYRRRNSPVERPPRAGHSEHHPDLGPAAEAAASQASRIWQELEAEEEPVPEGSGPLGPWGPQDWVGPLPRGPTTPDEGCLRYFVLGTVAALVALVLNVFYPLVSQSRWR
Summary of the method: (§1)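 Using Biotin-Ahx-Ub-VS at 0.5 µM final for 1 h, DUBs were labelled in HEK293T lysate (495 µg per sample) that had first been treated in triplicate with fragment at 200 µM or vehicle for 3 h. NeutrAvidin enrichment, LysC and trypsin digestion and diaPASEF LC-MS/MS followed. Spectronaut label-free quantities were global-median-normalised. Values are average log2 fragment/vehicle ratios by unpaired t-test, using proteins with ≥2 unique peptides.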

USP22 = target: T2, USP22 (UniProt Q9UPT9)
T2 sequence (whole entry): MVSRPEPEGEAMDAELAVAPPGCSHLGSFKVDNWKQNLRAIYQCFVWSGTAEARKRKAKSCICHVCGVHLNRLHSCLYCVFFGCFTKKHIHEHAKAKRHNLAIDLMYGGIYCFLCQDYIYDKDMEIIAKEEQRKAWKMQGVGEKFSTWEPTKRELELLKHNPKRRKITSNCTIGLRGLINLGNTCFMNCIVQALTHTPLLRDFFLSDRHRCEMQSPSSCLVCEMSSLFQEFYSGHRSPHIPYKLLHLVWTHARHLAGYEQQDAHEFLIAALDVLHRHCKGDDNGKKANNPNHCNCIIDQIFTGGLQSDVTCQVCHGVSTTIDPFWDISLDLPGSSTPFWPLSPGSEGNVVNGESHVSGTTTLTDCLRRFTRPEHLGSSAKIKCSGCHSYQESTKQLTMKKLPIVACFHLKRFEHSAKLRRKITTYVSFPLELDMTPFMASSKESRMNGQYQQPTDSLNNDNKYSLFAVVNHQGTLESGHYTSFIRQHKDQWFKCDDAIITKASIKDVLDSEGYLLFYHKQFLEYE
Summary of the method: as §1

USP24 = USP24 (UniProt Q9UPU5)
Summary of the method: as §1

USP25 = target: T3, USP25 (UniProt Q9UHP3)
T3 sequence (whole entry): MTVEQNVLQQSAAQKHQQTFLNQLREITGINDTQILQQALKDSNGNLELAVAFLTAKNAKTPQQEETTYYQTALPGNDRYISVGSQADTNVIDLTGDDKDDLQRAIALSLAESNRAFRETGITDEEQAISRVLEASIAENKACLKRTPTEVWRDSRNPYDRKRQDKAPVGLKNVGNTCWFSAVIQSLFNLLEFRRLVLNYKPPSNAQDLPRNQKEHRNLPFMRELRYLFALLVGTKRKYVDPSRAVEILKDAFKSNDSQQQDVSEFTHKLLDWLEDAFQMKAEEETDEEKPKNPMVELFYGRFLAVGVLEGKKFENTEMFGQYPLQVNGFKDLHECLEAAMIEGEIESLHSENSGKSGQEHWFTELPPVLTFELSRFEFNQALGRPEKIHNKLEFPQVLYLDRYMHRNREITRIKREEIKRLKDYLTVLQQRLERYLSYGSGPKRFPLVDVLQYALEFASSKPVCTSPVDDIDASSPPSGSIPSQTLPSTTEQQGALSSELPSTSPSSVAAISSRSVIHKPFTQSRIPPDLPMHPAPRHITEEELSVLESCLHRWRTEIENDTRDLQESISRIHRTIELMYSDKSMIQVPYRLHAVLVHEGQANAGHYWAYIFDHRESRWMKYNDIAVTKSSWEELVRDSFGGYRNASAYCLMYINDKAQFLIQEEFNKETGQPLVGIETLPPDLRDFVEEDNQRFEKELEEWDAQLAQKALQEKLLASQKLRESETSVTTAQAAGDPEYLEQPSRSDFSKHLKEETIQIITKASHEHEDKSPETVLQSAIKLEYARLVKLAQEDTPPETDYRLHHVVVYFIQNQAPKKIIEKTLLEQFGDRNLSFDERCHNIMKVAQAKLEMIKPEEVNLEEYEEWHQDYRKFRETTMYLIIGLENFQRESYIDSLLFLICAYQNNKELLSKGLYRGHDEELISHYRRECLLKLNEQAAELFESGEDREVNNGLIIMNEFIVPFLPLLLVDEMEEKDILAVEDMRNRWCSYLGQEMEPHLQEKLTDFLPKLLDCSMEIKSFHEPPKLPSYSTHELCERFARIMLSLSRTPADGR
Summary of the method: as §1

USP28 = target: T4, USP28 (UniProt Q96RU2)
T4 sequence (whole entry): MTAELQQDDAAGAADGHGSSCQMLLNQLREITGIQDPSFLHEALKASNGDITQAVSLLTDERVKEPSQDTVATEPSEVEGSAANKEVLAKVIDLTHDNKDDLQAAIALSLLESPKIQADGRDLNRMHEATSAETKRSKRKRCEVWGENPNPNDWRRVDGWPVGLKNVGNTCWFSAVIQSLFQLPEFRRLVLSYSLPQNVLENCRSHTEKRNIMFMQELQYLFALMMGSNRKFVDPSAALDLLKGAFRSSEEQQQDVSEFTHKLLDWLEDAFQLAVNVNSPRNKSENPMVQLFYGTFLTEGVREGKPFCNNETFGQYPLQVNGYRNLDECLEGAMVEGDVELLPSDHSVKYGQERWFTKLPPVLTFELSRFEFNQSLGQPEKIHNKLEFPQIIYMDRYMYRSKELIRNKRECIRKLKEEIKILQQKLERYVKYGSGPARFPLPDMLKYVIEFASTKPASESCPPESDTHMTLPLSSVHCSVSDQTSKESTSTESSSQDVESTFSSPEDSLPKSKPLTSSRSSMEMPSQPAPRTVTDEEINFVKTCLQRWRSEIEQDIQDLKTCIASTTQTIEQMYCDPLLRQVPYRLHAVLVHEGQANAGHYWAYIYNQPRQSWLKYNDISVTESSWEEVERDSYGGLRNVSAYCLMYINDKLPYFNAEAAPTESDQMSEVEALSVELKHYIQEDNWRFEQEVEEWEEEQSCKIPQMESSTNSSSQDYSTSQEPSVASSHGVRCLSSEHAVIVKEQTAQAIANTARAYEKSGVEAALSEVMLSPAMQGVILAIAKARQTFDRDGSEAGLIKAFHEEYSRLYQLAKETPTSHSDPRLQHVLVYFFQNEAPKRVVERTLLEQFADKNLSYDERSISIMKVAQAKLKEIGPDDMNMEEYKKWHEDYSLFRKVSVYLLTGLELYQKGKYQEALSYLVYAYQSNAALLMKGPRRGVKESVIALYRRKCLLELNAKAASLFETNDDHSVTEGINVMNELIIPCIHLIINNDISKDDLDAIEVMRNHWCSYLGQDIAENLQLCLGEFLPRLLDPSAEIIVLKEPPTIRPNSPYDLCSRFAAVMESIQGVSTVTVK
Summary of the method: as §1

Measured: log2 ratio of Biotin-Ahx-Ub-VS probe labelling

Chain of USP24 (Q9UPU5 whole entry): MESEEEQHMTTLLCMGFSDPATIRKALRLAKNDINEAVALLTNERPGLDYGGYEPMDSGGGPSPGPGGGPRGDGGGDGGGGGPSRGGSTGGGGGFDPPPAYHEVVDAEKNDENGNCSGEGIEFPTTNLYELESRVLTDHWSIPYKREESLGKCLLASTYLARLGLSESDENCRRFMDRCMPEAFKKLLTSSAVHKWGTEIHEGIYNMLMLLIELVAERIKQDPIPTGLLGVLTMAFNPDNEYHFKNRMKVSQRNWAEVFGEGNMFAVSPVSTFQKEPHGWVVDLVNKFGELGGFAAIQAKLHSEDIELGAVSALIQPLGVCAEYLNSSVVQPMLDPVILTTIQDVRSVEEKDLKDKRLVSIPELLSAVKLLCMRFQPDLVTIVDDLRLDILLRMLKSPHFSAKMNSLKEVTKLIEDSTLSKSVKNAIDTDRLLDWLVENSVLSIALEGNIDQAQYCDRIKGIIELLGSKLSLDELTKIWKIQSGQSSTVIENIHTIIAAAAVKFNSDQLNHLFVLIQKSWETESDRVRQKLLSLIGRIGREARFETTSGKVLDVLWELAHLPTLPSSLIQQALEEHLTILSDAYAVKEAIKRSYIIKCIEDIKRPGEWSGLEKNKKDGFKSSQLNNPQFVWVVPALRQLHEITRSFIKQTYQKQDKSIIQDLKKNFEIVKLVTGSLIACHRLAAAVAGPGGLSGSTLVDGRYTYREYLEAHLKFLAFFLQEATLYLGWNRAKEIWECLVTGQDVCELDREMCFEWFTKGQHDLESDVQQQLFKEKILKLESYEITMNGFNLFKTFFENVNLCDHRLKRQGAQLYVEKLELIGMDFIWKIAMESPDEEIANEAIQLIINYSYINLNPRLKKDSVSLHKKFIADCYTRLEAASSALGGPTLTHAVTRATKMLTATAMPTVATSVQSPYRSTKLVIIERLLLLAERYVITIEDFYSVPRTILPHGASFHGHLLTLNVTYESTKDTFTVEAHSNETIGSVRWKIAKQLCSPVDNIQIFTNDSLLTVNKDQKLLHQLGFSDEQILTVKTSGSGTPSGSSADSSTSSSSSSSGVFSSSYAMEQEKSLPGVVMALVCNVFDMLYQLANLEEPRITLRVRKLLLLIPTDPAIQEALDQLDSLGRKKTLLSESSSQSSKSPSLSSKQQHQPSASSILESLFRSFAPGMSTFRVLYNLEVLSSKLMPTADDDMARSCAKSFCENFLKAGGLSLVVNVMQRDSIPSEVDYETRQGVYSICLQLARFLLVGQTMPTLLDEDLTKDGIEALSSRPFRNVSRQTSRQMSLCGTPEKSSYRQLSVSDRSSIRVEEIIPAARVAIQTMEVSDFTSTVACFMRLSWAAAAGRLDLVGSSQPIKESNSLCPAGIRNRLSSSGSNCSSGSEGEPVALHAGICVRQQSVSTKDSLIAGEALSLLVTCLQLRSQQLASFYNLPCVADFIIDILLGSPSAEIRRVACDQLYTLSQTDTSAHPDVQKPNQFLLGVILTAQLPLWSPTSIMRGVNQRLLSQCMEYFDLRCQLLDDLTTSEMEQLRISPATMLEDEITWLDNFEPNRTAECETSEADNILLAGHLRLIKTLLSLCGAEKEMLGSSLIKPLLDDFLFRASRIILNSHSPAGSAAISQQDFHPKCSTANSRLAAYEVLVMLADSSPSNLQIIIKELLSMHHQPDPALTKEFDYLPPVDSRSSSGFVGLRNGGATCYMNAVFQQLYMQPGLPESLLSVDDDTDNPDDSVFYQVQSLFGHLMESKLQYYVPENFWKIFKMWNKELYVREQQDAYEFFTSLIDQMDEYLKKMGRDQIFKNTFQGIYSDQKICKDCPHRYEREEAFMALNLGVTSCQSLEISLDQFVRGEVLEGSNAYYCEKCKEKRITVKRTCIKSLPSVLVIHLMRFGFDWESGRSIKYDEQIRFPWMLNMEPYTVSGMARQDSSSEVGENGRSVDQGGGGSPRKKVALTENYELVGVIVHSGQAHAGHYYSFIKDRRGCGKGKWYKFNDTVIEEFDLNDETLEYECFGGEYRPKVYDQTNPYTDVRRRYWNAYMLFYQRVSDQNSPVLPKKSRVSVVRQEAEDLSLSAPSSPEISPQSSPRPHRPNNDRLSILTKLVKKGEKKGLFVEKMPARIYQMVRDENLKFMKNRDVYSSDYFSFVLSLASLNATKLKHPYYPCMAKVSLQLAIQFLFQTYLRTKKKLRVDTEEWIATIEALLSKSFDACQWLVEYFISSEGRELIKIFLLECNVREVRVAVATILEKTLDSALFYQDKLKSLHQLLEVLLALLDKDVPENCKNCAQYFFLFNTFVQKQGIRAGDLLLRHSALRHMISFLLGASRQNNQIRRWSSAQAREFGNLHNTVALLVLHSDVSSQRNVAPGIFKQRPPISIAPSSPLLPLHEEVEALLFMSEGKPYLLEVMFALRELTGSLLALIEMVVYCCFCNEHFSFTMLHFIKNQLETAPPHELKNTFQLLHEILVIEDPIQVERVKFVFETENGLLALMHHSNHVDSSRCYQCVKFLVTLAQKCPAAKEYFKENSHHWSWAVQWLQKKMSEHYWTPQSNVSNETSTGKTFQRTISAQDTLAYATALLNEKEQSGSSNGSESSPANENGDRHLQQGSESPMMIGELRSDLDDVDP

Cl.Cn1c(CNC(=O)CCl)nc2cccnc21
inactive: USP19 -0.0671 | USP22 -0.175 | USP24 -0.218 | USP25 -0.148 | USP28 -0.316
